ADAM17 inh – inhibits human ADAM17; recombinant ADAM17, EDANS/DABCYL FRET peptide cleavage; inhibition, % at 6.95 µM; 370,000 tested, 0.83% active; AID 720648;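 active = inhibition above the mean of compounds lying between control limits plus 3 SD, set per campaign, cut at about 8.5% in these data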;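 also: 0% = DMSO-only wells as the low control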
Target sequence (P78536 215-824 limits assumed): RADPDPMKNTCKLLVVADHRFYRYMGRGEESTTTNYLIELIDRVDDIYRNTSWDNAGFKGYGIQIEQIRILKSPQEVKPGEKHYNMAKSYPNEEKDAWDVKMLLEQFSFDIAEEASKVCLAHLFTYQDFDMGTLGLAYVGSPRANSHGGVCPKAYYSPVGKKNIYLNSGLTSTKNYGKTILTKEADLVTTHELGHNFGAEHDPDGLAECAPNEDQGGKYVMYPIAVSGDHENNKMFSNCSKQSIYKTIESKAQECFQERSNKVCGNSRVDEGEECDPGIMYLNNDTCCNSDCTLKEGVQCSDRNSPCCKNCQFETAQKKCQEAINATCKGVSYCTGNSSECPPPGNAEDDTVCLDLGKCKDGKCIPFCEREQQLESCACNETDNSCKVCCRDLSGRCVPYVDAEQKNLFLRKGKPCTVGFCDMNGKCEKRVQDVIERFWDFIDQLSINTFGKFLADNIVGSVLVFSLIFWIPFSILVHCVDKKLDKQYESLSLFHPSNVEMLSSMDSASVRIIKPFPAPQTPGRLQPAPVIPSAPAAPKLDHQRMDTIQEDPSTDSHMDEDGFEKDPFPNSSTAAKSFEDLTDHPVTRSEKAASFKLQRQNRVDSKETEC
proKLK7 act – activators of human kallikrein-7 zymogen; activation, % at 7 µM; P49862; 370,000 tested, 0.9% active; purified proKLK7, EDANS-DABCYL substrate fluorescence; 100% is mature enzyme control, 0% vehicle;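 active = activation above the mean of all tested compounds plus 3 SD, computed per campaign excluding outliers beyond control limits, cut at about 13% in these data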
ADAM10 inh – ADAM10 inhibition, QFRET primary screen; recombinant ADAM10, EDANS/DABCYL FRET peptide cleavage, 3 h; AID 720582; 370,000 tested, 0.62% active; inhibition, % at 7 µM;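 active = inhibition above a per-campaign cutoff equal to the mean of compounds falling between control-based bounds plus 3 SD, cut at about 20% in these data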;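 also: 0% = DMSO wells while the 100% control is not disclosed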
V-ATPase pH – alters yeast V-ATPase proton transport; S. cerevisiae, pHLuorin cytosolic pH fluorescence; response, % at 10 µM; 350,000 tested, 0.37% active; AID 504577; in the data active = response mostly above about 7.3%, no sharp cut-off; inactive = mostly below about 5.4%; also: actives read high
KLK7 act conf – proKLK7 activation, confirmation; 3,200 tested, 68% active; AID 686949; shares compounds with proKLK7 act; purified proKLK7, EDANS-DABCYL substrate fluorescence; scaled: vehicle 0, mature enzyme 100; activation, % at 7 µM;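 active = activation, as change over the incubation, above the mean of all tested compounds plus 3 SD, cut at about 13% in these data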
EDANS interfere – counter-screen for kallikrein-7 activators: EDANS-DABCYL optical interference; activation, % at 7 µM; 3,200 tested, 80% active; shares compounds with proKLK7 act; EDANS-DABCYL substrate fluorescence interference, no enzyme, 4 h; solvent 0%, active enzyme control 100%; AID 686952;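 active = activation above the all-compound mean plus 3 SD, ignoring values outside control-based bounds, cut at about 4.8% in these data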;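 also: value is the 4 h activation minus the activation read at time zero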
K7 EDANS ctr – counter-screen for kallikrein-7 activators: EDANS-DABCYL interference, dose response. shares compounds with proKLK7 act. EDANS-DABCYL peptide fluorescence interference, no enzyme. EC50, µM. 250 tested, 20% active. AID 720493;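 active = compounds that raise the fluorescence signal in this interference counterscreen, with EC50 at or below 10 µM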;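 also: intact quenched peptide substrate alone read at 355 nm excitation and 520 nm emission; signal is fluorescence gain from T0 to T4 after four hours at room temperature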
Numbers without * were called inactive; i = inactive; . = not tested or not shown. Only some compounds are listed: those with a hit (about 2.3% of all), similar ones and a draw of the others.

SMILES	ADAM17 inh	proKLK7 act	ADAM10 inh	V-ATPase pH	KLK7 act conf	EDANS interfere	others
CCN(C(=O)[C@@H](C1CC1)[C@@H](O)c1ccc(C(C)=O)cc1)c1ccccc1	-5	0	-2	.	.	.
COCCCn1c(=NC(=O)c2ccccc2)c(C#N)cc2c(=O)n3cccc(C)c3nc21	-417	6	i	-2	.	.
Nc1nc2nccc(-c3ccccn3)n2n1	-120	11	-337	4	.	.
CCC1Cc2c(nc(N)c3c(N)nc(N4CCOCC4)c(C#N)c23)O1 (stereo unspecified)	-127	19*	-379	-6	-16	-24
CCC(SC1=N/C(=C/c2ccccc2OC)C(=O)N1c1ccccc1)C(=O)Nc1cc(C)on1 (stereo unspecified)	4	39*	12	0	-9	-6
Cc1ccc(C)c(-c2nc3ccc(N)cc3[nH]2)c1	-348	-1	i	-1	.	.
COc1cccc(C(=O)/C=C/c2ccc(OCC#N)c(OC)c2)c1	1	-1	6	2	.	.
COc1ccc2c(CN3CCCCC3)cc(=O)oc2c1	-189	23*	i	.	3	1
CCOC(=O)C1CCCN(C(=O)Cn2nc(C)n3c(cc4c(OC)cccc43)c2=O)C1 (stereo unspecified)	i	18*	i	2	8	6.4*
C#CCN1CC(COc2ccccc2)Oc2cccc(Oc3ccc(OC)cc3)c2S1(=O)=O (stereo unspecified)	3	0	1	.	.	.
CCN=C1NC(c2ccc(Cl)cc2)C(C(=O)OC)=C(C)N1Cc1cccc(C(F)(F)F)c1 (stereo unspecified)	-5	0	-5	.	.	.
CCOc1cccc(-c2nnc3n2N=C(c2ccc(OC)cc2)CS3)c1	4	0	6	.	.	.
COc1cc2c(cc1OC)CN(CC(=O)Nc1cccc([N+](=O)[O-])c1)CC2	-31	28*	-76	-5	5	2
COC(=O)c1cc(NC(=O)c2cccc(F)c2)cc(C(=O)OC)c1	-6	0	-1	0	.	.
COc1ccc(C2C3=C(CC(C)(C)CC3=O)N(C)C3=C2C(=O)CC(C)(C)C3)cc1	-307	35*	i	4	16*	25*
Cc1cc(-c2n[nH]c(=S)n2N=Cc2c3ccccc3cc3ccccc23)n[nH]1	-8	-19	-35	.	.	.
CCOC(=O)/C(=C(/C)N)C1CC(=O)NC1=O (stereo unspecified)	-8	33*	-20	-1	37*	37*
CN1CCCCC(NC(=O)C23CC4CC(CC(C4)C2)C3)C1=O (stereo unspecified)	-5	0	-6	.	.	.
CN(C)C=Nc1nc2c(Br)ccc(Br)c2cc1C(=O)NCC(C)(C)C	0	0	-2	.	.	.
CC(=O)Nc1nnc(SCC(=O)c2ccc(F)cc2)s1	2	0	-2	3	.	.
OC1OC2COC(c3ccccc3)OC2C(O)C1O (stereo unspecified)	1	0	-8	.	.	.
Nc1cccc2c1C(=O)N(Cc1cccc(Cl)c1)C2=O	-77	27*	-204	2	4	-17
Cc1ccc(-c2nc3ncccn3c2NC(=O)Nc2ccc(F)cc2)cc1	-149	13*	i	.	-13	-7
CCN(CC)CCNC(=O)c1ccc(NC(=O)c2cc(-c3ccco3)nc3ccccc23)cc1	-148	31*	-406	9	-34	-21
CC(=O)N1N=C(c2cccc([N+](=O)[O-])c2)OC1(C)CC(=O)Nc1ccccc1 (stereo unspecified)	-2	0	8	0	.	.
SMILES	ADAM17 inh	proKLK7 act	ADAM10 inh	V-ATPase pH	KLK7 act conf	EDANS interfere	others
CC(C)CCNC(=O)c1cc2c(=O)n3ccccc3nc2s1	i	63*	i	6	33*	41*
NC(=O)c1ccccc1O	-27	-5	-68	5	.	.
N#Cc1nc(-c2cccs2)oc1NCCN1CCOCC1	-376	28*	i	-5	42*	39*
CCOC(=O)CNS(=O)(=O)c1ccc2c3c(cccc13)C(=O)N2CC	-243	77*	i	1	64*	69*
C[C@]12c3[nH]c4cc(-c5ccco5)ccc4c3CCN1C(=O)[C@@H](CC(=O)NCc1ccco1)C[C@@H]2C(=O)N1CCOCC1	-122	75*	-425	3	81*	75*
COc1ccc2[nH]c3c(c2c1)CCN[C@]31C(=O)N(Cc2cn(Cc3ccccc3)nn2)c2ccccc21	4	-1	9	.	.	.
Cc1ccccc1S(=O)(=O)N(C)C[C@@H]1OCc2cn(nn2)CCCC(=O)N([C@@H](C)CO)C[C@H]1C	-2	0	-4	.	.	.
CCOC(=O)N(C)[C@H]1C[C@H]2c3cc(-c4ccccc4C)ccc3CCN2C[C@H]1[C@H](C)O	-43	0	-150	.	.	.
Cc1oc2c(CN3CCCC3)c(O)ccc2c(=O)c1-c1ccccc1	.	.	.	-2	.	.
Cc1ccccc1C(=O)N(C)[C@H]1C[C@H]2c3[nH]c4ccccc4c3CCN2C(=O)[C@H]1[C@H](C)O	-148	78*	i	-1	27*	27*
COc1cc(NC(=O)COc2ccccc2Cl)ccc1NC(=O)c1cccs1	-103	63*	-224	4	15*	8.8*	K7 EDANS ctr=8.6*
CC1CC(=O)C2=C(C1)Nc1nc3ccccc3n1C2c1cccnc1 (stereo unspecified)	i	76*	i	-1	64*	72*
O=C1CCC(=O)N1c1nc2nc(-c3ccccc3)cc(-c3ccccc3)n2n1	-260	31*	i	1	40*	44*
Cc1cc(C)c(C#N)c(SCSCc2ccccc2)n1	4	1	7	-1	.	.
CCN(CC(=O)NCc1cccs1)C(=O)/C=C/c1cc(OC)ccc1OC	-359	67*	i	2	71*	71*
COc1ccccc1N=c1oc2cc(O)ccc2cc1C(N)=O	i	39*	i	4	18*	23*
C/C(=N\NC(=S)NCc1ccccc1)c1ccc(Br)cc1	3	0	7	2	.	.
CCOc1cc2c(C#N)c(N3CCOCC3)nc(N)c2c(N)n1	-112	16*	-420	-1	69*	66*
CN(C(=O)NC(=O)C1=C(N2CCOCC2)/C(=C/c2ccccc2)CC1)S(C)(=O)=O	-100	146*	-296	2	342*	332*
Cc1cc(=O)oc2c3c(cc(OCC(=O)N[C@@H](C)C(=O)O)c12)OC(C)(C)CC3	i	64*	i	1	62*	73*
O=C(Nc1ccc2c(c1)OCO2)C(c1ccc(Cl)cc1)N1CCC2(CC1)OCCO2 (stereo unspecified)	1	18*	3	1	0	-1
O=C(CSc1nnc(SCc2cccc3ccccc23)s1)Nc1ccc(C(=O)O)cc1	3	0	1	-1	.	.

Compound activity from PubChem BioAssay.
